Here are results for 20 molecules from PubChem BioAssay (NCATS).

Results filed as inconclusive are left out. A call without a number means that no potency is given here. Active and inactive are the calls of the source. Calls come from the whole dose curve; as a rule, active = well fitted cell-killing curve with a large enough effect; inconclusive = small, poorly fitted or top-dose-only effect, or effect the other way; inactive = no such curve, though single readings can be large or run the other way.
Potency is the fitted concentration of half-maximal effect.

A short description of the assay: qHTS of pediatric cancer cell lines to identify multiple opportunities for drug repurposing: Confirmatory screen for Rh30 cells (AID 1347126). Note: nearly all actives have a fitted effect of over 55% in size. As to conditions: Rh30 rhabdomyosarcoma cell viability; series mostly up to 45.9 µM. The text has this: Drug repurposing or repositioning has been offered as a strategy for drug development in oncology programs. This approach has special potential for childhood cancers and other rare or orphan diseases, where the expected return on new drug development has been a disincentive to pharmaceuticals.
In this project we exploit the poly-pharmacology of drugs to discover new indications via phenotypic screening of a panel of 19 well-characterized cell lines derived from solid tumors seen in children and adolescents. The goal is to identify approved drugs with previously unrecognized anticancer properties that has the potential to reveal new mechanisms and biological processes involved in carcinogenesis or drug resistance. We employed a titration-based paradigm (quantitative high-throughput screening or qHTS), where all compounds were tested at multiple concentrations for their effect on cell viability. Concentration-response curves (CRCs) were derived directly from the primary screen, and both potency and efficacy values were used to identify compounds with robust bioactivity profiles. We screened the NIH Chemical Genomics Center (NCGC) Pharmaceutical Collection (NPC) and Mechanism Interrogation Plate (MIPE) small molecule collections of approved and investigational compounds against these cell lines; and measured metabolically active cells after 48 hours of compound treatment as a proxy for cell viability.
Assay Submitter: Nathalia J. Martinez, National Center for Advancing Translational Sciences, National Institutes of Health, Rockville, MD, USA; email: natalia.martinez@nih.gov
[1] Shen, M et al. Quantitative high-throughput phenotypic screening of pediatric cancer cell lines identifies multiple opportunities for drug repurposing. Oncotarget 2017 Dec 19;9(4):4758-4772. PMID 29435139.
The cells were obtained from University of North Carolina (UNC), Pediatric Preclinical Testing Program (PPT), and Coriell Institute (CI).
qHTS cell viability assay:
Cells were assayed in growth media at a density of 500-1,000 cells/well. Five microliters of cells were dispensed into 1,536-well, white, solid-bottom, TC-treated plates (Greiner Bio One) using a multidrop dispenser and incubated at 37 degrees C, 5% CO2, under a humidified atmosphere for 5 hours. Twenty-three nanoliters of compounds and controls (neutral control DMSO or positive control bortezomib at final concentration of 2.3 µM) were subsequently transferred by Kalypsys pintool. For primary screens, the MIPE collection was tested at 11-point dilutions (final concentrations range from 0.78 nM to 46 µM) and the NPC collection at 8-point dilutions (final concentrations range from 0.59 nM to 46 µM). Compounds tested in follow-up screens were assayed at 11-point dilutions. Cells were incubated for 48 hours, followed by addition of 3 µL of CellTiter-Glo (Promega). After a 15 min incubation at room temperature, samples were analyzed for luminescence intensity using a ViewLux High-throughput CCD imager equipped with clear filters.
In general terms: Quantitative high-throughput screening tests each substance at several concentrations.
Take `Nc1ccc2cc3ccc(N)cc3nc2c1`: the Potency was 7.37 µM (active).
As to `CCC1(c2cnc[nH]2)Cc2ccccc2C1`, the Potency is 10.4 µM (active).
In the case of `Cc1nc(N)nc(N)c1-c1ccc(Cl)c(Cl)c1`, the Potency result is “inactive”.
As to `CCCCC(CC)CNC(=O)CC(C)OC(=O)CCC(=O)O` (stereo not given), the Potency result is “inactive”.
`CO[C@@H]1[C@@H](OC)[C@H](C)[C@@](O)(CC(=O)O)O[C@H]1[C@H](C)[C@H]1O[C@@]2(CC[C@@](C)([C@H]3CC[C@@](C)([C@@H]4O[C@@H]([C@H]5O[C@](C)(O)[C@H](C)C[C@@H]5C)C[C@@H]4OC4C[C@H](OC)[C@@H](OC)[C@H](C)O4)O3)O2)C[C@H](O)[C@H]1C` (stereo not given in full): the Potency is 7.37 µM (active).
Regarding `CC[C@@]1(O)C(=O)OCc2c1cc1n(c2=O)Cc2c-1nc1ccccc1c2/C=N/OC(C)(C)C`, the Potency was 0.522 µM (active).
The result for `Cc1ccc(C(=O)Oc2ccc(C(O)CNC(C)(C)C)cc2OC(=O)c2ccc(C)cc2)cc1` (stereo not given) reads “inactive”.
For `Nc1c2ccccc2nc2ccccc12`, the Potency was 7.37 µM (active).
In the case of `CCCC(=O)O[C@]1(C(=O)CCl)[C@@H](C)C[C@H]2[C@@H]3CCC4=CC(=O)C=C[C@]4(C)[C@@]3(F)C(=O)C[C@@]21C`, the Potency entry was “inactive”.
As to `O=c1[nH]sc2cc(Cl)ccc12`, the Potency was 6.57 µM (active).
Regarding `CC(=O)[C@@]1(O)CC[C@H]2[C@@H]3C[C@H](C)C4=CC(=O)CC[C@]4(C)[C@H]3CC[C@@]21C`, the Potency is 0.414 µM (active).
With `CCC(=O)O[C@]1(C(=O)COC)[C@@H](C)C[C@H]2[C@@H]3CCC4=CC(=O)C=C[C@]4(C)C3(F)[C@@H](O)C[C@@]21C` (stereo not given in full) the entry was “inactive”; with `C[C@]12CCC(=O)C=C1CC[C@@H]1[C@@H]2[C@@H](O)C[C@@]2(C)[C@H]1CC[C@]2(O)C(=O)COC(=O)CCC(=O)O`, “inactive”; with `CCc1cc2cc(OC)c(OC)cc2c(Cc2ccccc2)n1`, “inactive”.
The result for `CC(=O)O[C@@H]1C(=O)O[C@@H]2[C@H]1OC(=O)[C@@H]2OC(C)=O` reads 5.85 µM (active); that for `CN(C)CCN(Cc1ccsc1)c1ccccn1`, “inactive”; that for `CCCCC(=O)OCC(=O)[C@H]1[C@H](C)C[C@H]2[C@@H]3C[C@H](F)C4=CC(=O)C=C[C@]4(C)[C@@]3(F)[C@@H](O)C[C@@]21C`, 14.7 µM (active).
For `Cc1cc(OCCOCC[N+](C)(C)Cc2ccccc2)ccc1C(C)(C)CC(C)(C)C`, the Potency was 13.1 µM (active).
As to `CCOC(=O)O[C@]1(C(=O)OCCl)CC[C@H]2[C@@H]3CCC4=CC(=O)C=C[C@]4(C)[C@H]3[C@@H](O)C[C@@]21C`, the Potency entry is “inactive”.
With `N=C(N)c1ccc(OCCCOc2ccc(C(=N)N)cc2)cc1`, the Potency entry was “inactive”.
